# Screening results: PubChem BioAssay, several laboratories
# Compounds with a hit are over-represented: about 1.8% of the library has one in this group of screens.
# VLA-4 inh – inhibition in a human VLA-4 binding assay; VLA-4 expressing cells, ligand binding flow cytometry; inhibition, % (about 7 µM as worked out from the volumes in the protocol); AID 2557; 330,000 compounds, 0.2% hits; P13612
# LANA-H2A inh – blocks KSHV LANA binding to histone H2A/H2B. Q9QR71. cell-free LANA-H2A/H2B peptide, fluorescence polarization. inhibition, % (test concentration not listed). 320,000 compounds, 0.6% hits. AID 2629; in the data active = inhibition mostly above about 10%, no sharp cut-off; inactive = mostly below about 6.7%
# Pemphigus Ab inh – human desmoglein-3 autoantibody binding inhibition; P32926; DSG3-coupled beads, scFv-anti-DSG3-GFP binding, flow cytometry; active compounds read low; binding (percent of control), % at 10 µM; 310,000 compounds, 0.48% hits; AID 588358;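 active = binding more than 3 SD below its plate's average and above zero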;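 also: hits lower antibody fragment binding to DSG3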
# HDAC3 inh – blocks human histone deacetylase 3; O15379; AID 2718; recombinant HDAC3, fluorogenic peptide/trypsin coupled, fluorescence; inhibition, % at 8.3 µM; 320,000 compounds, 0.15% hits; in the data active = inhibition above about 26%, passing the limit was not always enough
# PKD1 kinase inh – inhibitors of human PKD1 kinase | AID 797 | Q15139 | PKD1 kinase fluorescence polarization assay | 200,000 compounds, 0.056% hits | inhibition, % (test concentration not listed)
# GRK2 aptamer HTS – human GRK2 inhibition via aptamer displacement. P25098. bead flow cytometry, FAM-aptamer displacement from GRK2. inhibition of aptamer binding, % at 10 µM. 330,000 compounds, 0.59% hits. AID 488847;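 active = inhibition of aptamer binding above 40%, roughly 3 SD of noise, on plates passing a quality check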;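 also: median bead fluorescence of bound FAM aptamer so fluorescent compounds give negative values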
# VLA-4 allo CP – confirmation of allosteric modulators of human VLA-4 integrin. shares compounds with VLA-4 inh. U937 cells, HUTS-21 LIBS mAb binding, flow cytometry; LDV ligand present at threefold Kd. inhibition, % at 6.7 µM. 1,300 compounds, 2% hits; in the data active = inhibition above about 40%;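 also: 0% = ligand without compound and 100% = no ligand background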
# * marks the source's active call; other numbers are inactive results; i = inactive; . = not tested or not shown; + = active, no number. Rule as the data show it, unless noted: active = inhibition above about 50%; inactive = the rest.
SMILES,VLA-4 inh,LANA-H2A inh,Pemphigus Ab inh,HDAC3 inh,PKD1 kinase inh,GRK2 aptamer HTS,VLA-4 allo CP
Cc1ccc(NS(=O)(=O)c2c(C(=O)N3CCOCC3)c(C)n(C)c2C)cc1C,16.2,-4.5,95.2,1.8,.,0.0,.
O=c1cc(-c2ccccc2)oc2cc(O)ccc12,.,.,102.4,.,.,.,.
CCOC(=O)C(C)/C(C)=N/NC(N)=S (stereo unspecified),6.3,-0.1,99.2,0.1,2.8,0.0,.
O=C(COc1ccccc1)Nc1ccc(Cl)cc1Cl,0.0,-2.0,.,2.1,-9.4,5.0,.
COc1cnc(NS(=O)(=O)c2ccc(N)cc2)nc1,59.0*,-3.3,.,1.1,-11.5,0.0,1.1
CC(=O)Nc1ccc(NC(=O)CN(c2cc(Cl)ccc2Cl)S(C)(=O)=O)cc1,59.9*,2.3,96.6,-1.4,-3.9,2.0,-12.1
COc1cccc(-c2sc3cc(OC)c(OC)cc3c2-c2ccc(OCCN3CCCCC3)cc2)c1,.,.,113.3,.,.,0.0,0.0
Cc1noc(C)c1CSCC(=O)Nc1nc2ccc(S(C)(=O)=O)cc2s1,50.2*,15.8,116.4,3.1,.,5.0,0.0
COCCN(C(=O)COC(=O)CSc1ccccc1)c1c(N)n(Cc2ccccc2)c(=O)[nH]c1=O,8.3,0.6,100.1,-2.5,.,0.0,.
COc1cccc(C(C(=O)NC2CCCCC2)N(C(=O)Cc2cccs2)c2ccc(-n3cnnn3)c(OC)c2)c1 (stereo unspecified),54.0*,-0.8,104.7,2.9,-13.4,0.0,-3.5
O=C(CCNC(=O)c1ccccc1)Nc1ccc(F)c(Cl)c1,54.1*,6.1,95.2,3.6,0.5,4.0,13.7
O=C1CSC(=S)N1/N=C/c1cc(Br)c(O)c(Br)c1,-273.5,-28.8,107.4,-6.2,.,12.0,.
O=C(c1cc(-c2ccco2)nc2ccccc12)N1CCN(Cc2ccccc2)CC1,5.4,6.9,91.4,-27.7,.,3.0,-2.9
C/C(O)=C(\N=Nc1cc(C)ccc1O)C(N)=O,-1.8,7.8,100.3,-1.2,-2.9,2.0,.
Cc1cccc(NC(=O)CSCC(=O)N(C)CCOc2ccc(Cl)cc2)c1,51.9*,1.3,124.0,.,.,0.0,-1.6
Cc1ccc(NC(=O)c2cc(S(=O)(=O)N3CCCCC3)ccc2N2CCOCC2)cc1S(=O)(=O)N(C)C,.,.,98.3,.,.,.,-0.1
O=C(Nc1ccccc1)c1cccc(NC(=O)c2ccco2)c1,1.3,-2.0,97.5,-0.5,.,2.0,.
COc1ccc(C(=O)N2CCC(C(=O)Nc3ccc(OC)c(OC)c3)CC2)cc1,5.5,3.4,105.3,-7.8,0.2,1.0,-0.6
Cc1cccc(NC(=O)C2CCN(C(=O)c3ccc(Cl)cc3)CC2)n1,1.4,0.3,119.4,-3.2,.,0.0,-1.6
CCc1ccccc1NC(=O)CN1CCN(CC(=O)Nc2cc(C)ccc2OC)CC1,-6.1,3.2,.,3.5,.,1.0,.
O=C(COC(=O)c1ccc(Cl)cc1)NCC1CCCCC1,0.6,-8.1,98.2,3.4,.,0.0,-4.9
Clc1ccc(Oc2cnc3ccccc3n2)cc1,29.8,1.7,97.3,-2.3,0.5,0.0,.
Cc1ccccc1-n1c(SCC(=O)N2CCN(c3ccccc3)CC2)nnc1-c1ccncc1,50.4*,5.2,99.6,-1.3,1.2,2.0,2.6
COCCCNc1c2c(nc3ccccc13)CCC2,.,.,104.8,.,.,.,.
COc1cc(NC(=O)c2cc(S(=O)(=O)N3CCCCC3)ccc2N2CCOCC2)cc(OC)c1OC,.,.,94.5,.,.,.,0.0
SMILES,VLA-4 inh,LANA-H2A inh,Pemphigus Ab inh,HDAC3 inh,PKD1 kinase inh,GRK2 aptamer HTS,VLA-4 allo CP
COc1ccc(CCNC(=O)CC(C)(C)CC2=NS(=O)(=O)c3ccccc3N2)cc1OC,2.7,9.9,.,-3.6,.,0.0,.
O=C(COC(=O)c1ccc(F)cc1)NCC1CCCCC1,50.8*,0.1,96.3,0.8,.,0.0,0.0
OC(CNCc1ccco1)Cn1c2ccc(Br)cc2c2cc(Br)ccc21 (stereo unspecified),66.6*,-11.7,129.6,-1.3,-6.7,0.0,38.1
CC(NC(=O)C1CCCN1C(=O)c1cccs1)c1ccc(Cl)cc1Cl (stereo unspecified),.,.,96.0,.,.,.,.
O=C(O)c1ccc2c(c1)N(Cc1cccc(F)c1)C(=O)CS2,50.4*,-1.9,103.1,9.4,-3.7,2.0,-0.6
Cc1nc2cc(-c3ccc(Cl)cc3)nn2c(C)c1CCC(=O)NCc1ccco1,52.3*,-0.3,96.8,-3.6,-6.0,0.0,17.6
COc1cc(NS(=O)(=O)c2ccc(N)cc2)ncn1,62.7*,2.4,.,-6.7,-0.1,0.0,-4.2
COc1ccc(C)cc1NC(=O)NCc1ccc(F)cc1,40.2,2.8,86.5,4.3,6.6,0.0,-2.0
Cc1cccc2c(CCNC(=O)c3ccc([N+](=O)[O-])cc3)c[nH]c12,68.1*,3.5,128.5,7.1,-4.2,7.0,17.6
CCC(C)(C)NC(=O)C(c1ccc(C)cc1)N(CC1CCCO1)C(=O)CCC(=O)Nc1ccccn1 (stereo unspecified),-6.9,9.5,.,3.6,.,2.0,.
CCOC(=O)c1[nH]c2c(c1-c1ccc(OC)cc1)C(=O)CC(c1ccc(OC)c(OC)c1)C2 (stereo unspecified),-16.9,-2.5,106.8,-1.6,-6.3,0.0,.
Cc1ccc(C(=O)NCCc2nnc3ccc(SCC(=O)NCc4ccc(F)cc4)nn23)cc1,2.6,-0.5,107.1,0.6,.,1.0,.
COc1ccc(C(=O)OCC(=O)Nc2cc(C)c(C)cc2[N+](=O)[O-])cc1,53.8*,-1.3,104.5,0.2,11.0,0.0,-0.1
CCc1ccc2[nH]c(C(=O)N(C)c3ccc(F)cc3F)cc2c1,2.0,1.4,92.5,7.9,.,4.0,.
COc1cccc(-c2sc3ccccc3c2-c2ccc(OCCN(C)C)cc2)c1,72.1*,3.0,.,17.4,.,0.0,44.2*
COc1ccc(/C=C/C(=O)c2ccc(NC3=NCCCS3)cc2)cc1OC,1.5,-4.4,99.5,-5.6,-2.8,0.0,.
Cc1cc(Nc2ccccc2)nc2cc(O)ccc12,56.0*,-3.7,99.0,6.3,-4.2,0.0,-11.5
Cc1noc(C)c1COc1ccc(C(=O)Nc2cccnc2)cc1,.,.,83.4,.,-6.5,.,.
N=c1sccn1CC(=O)NCCc1ccc(Cl)cc1Cl,95.0*,7.7,104.5,3.3,-8.9,0.0,-8.6
COc1c2occc2c(OC)c2c(=O)cc(C)oc12,50.9*,5.2,105.7,-1.1,-14.8,0.0,-4.9
CCN(CC)c1nc2ccccc2n(Cc2cccc(OC)c2)c1=O,6.5,-2.9,95.1,0.6,.,4.0,.
O=C(COC(=O)c1c(F)cccc1Cl)NCC1CCCCC1,-2.9,0.4,98.4,0.5,.,0.0,6.5
CCCC[C@@H]1C=C(C(=O)O)[C@H](c2ccc(C)cc2)N1S(=O)(=O)c1ccc(C)cc1,52.9*,-2.6,108.7,2.3,.,0.0,-2.1
